# Test results from PubChem BioAssay (NCATS).
# Results filed as inconclusive are left out. Values without a mark were called inactive. The source made the active and inactive calls. The call rests on the fitted dose curve; in most records, active means well fitted cell-killing curve with a large enough effect; inconclusive means small, poorly fitted or top-dose-only effect, or effect the other way; inactive means no such curve, though single readings can be large or run the other way.
# Assay: Quantitative High-Throughput drug screen in 47 multiple myeloma cell lines against the NCATS MIPE library collection: ARD_JJKsccE7 cell viability assay (AID 1918929;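 on viability: 100% = DMSO-only wells and 0% = media-only wells without cells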)
# Settings: ARD myeloma cell line viability, CellTiter-Glo, 48 h; series mostly up to 45.8 µM; viability: at the top concentration
# How it was run: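 Inhibition of cell viability is measured here. Each line was plated at 500 cells per well, treated with MIPE 4.0 drugs, kept 48 hours at 37C, then assayed for ATP content by CellTiter-Glo luminescence.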
# Potency means the concentration at half of the fitted maximal effect.
SMILES,viability,Potency
Fc1ccc(C(c2ccc(F)cc2)N2CCN(CC=Cc3ccccc3)CC2)cc1,119%,–
NCC1CCC(C(=O)O)CC1 (stereo not drawn),136%,–
C[C@H]1[C@H](O)O[C@@H]2O[C@@]3(C)CC[C@@H]4[C@H](C)CC[C@@H]1[C@@]24OO3,–,4.18 µM (active)
CCCCCCOC(=O)N=C(N)c1ccc(NCc2nc3cc(C(=O)N(CCC(=O)OCC)c4ccccn4)ccc3n2C)cc1,–,14.8 µM (active)
O=C(O)c1nc(=O)[nH]c(=O)[nH]1,96.5% [at 23.2 µM],–
CC(NCCc1ccc(O)cc1)C(O)c1ccc(O)cc1 (stereo not drawn),118%,–
COc1cccc(OC)c1-c1cc(C(=O)NC2(C(=O)O)C3CC4CC(C3)CC2C4)nn1-c1ccnc2cc(Cl)ccc12 (stereo not drawn),127%,–
CN(C)CCN(Cc1ccc(Cl)cc1)c1ccccn1,101%,–
CCCC1OC2C[C@@H]3[C@H]4CCC5=CC(=O)C=C[C@]5(C)[C@H]4C(O)C[C@]3(C)[C@]2(C(=O)CO)O1 (stereo partly drawn),–,0.0118 µM (active)
CC[C@H](NC(=O)[C@H](C)NC)C(=O)N1C[C@@H](O)C[C@H]1Cc1c(-c2[nH]c3cc(F)ccc3c2C[C@H]2C[C@H](O)CN2C(=O)[C@H](CC)NC(=O)[C@H](C)NC)[nH]c2cc(F)ccc12,–,9.35 µM (active)

# Assay: Quantitative High-Throughput drug screen in 47 multiple myeloma cell lines against the NCATS MIPE library collection: Karpas620_DSMZ cell viability assay (AID 1918959); further: nearly all actives have a fitted effect of over 30% in size;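 on viability (% of DMSO): 100% = DMSO-only wells and 0% = cell-free media-only wells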
# Settings: Karpas620 myeloma viability, CellTiter-Glo ATP luminescence, 48 h; series mostly up to 45.8 µM; viability (% of DMSO): at the top concentration
# How it was run: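 Primary qHTS used for cherry-picking: cells at 500/well, library compounds for 48 h (37C, 5% CO2), luminescent ATP assay.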
SMILES,viability (% of DMSO),Potency
CC(O)=C(C#N)C(=O)Nc1ccc(C(F)(F)F)cc1,116%,–
O=C(Nc1ccccc1)Nc1ccc(-c2ccc(C(=O)[C@H]3CCC[C@H]3C(=O)O)cc2)cc1,–,13.2 µM (active)
CCC(=C(c1ccc(O)cc1)c1ccc(OCCNC)cc1)c1ccccc1,–,26.4 µM (active)
COc1ccnc(CS(=O)c2nc3ccc(OC(F)F)cc3[nH]2)c1OC (stereo not drawn),–,29.6 µM (active)
CCOC(=O)[C@@H](N)CCC(=O)N[C@@H](CSCc1ccccc1)C(=O)N[C@@H](C(=O)OCC)c1ccccc1,–,14.8 µM (active)
O=C1NC(=O)C(=Cc2ccc(-c3ccc(F)cc3O)o2)S1,93.2%,–
CC(C)C[C@@H](N)[C@H](O)C(=O)N[C@H](C(=O)N[C@H](C(=O)N[C@@H](CC(=O)O)C(=O)O)C(C)C)C(C)C,92.8%,–
CON(C)C(=O)N1N=C(c2cc(F)ccc2F)S[C@]1(CCCN)c1ccccc1,47.4%,–
CCN(CC)CCCCNc1nc2cc(Cl)c(Cl)cc2nc1-c1ccc(-c2cccs2)s1,–,9.35 µM (active)
CN(CC=CC#CC(C)(C)C)Cc1cccc2ccccc12,124%,–
CCNC(=O)[C@H]1O[C@@H](n2cnc3c(N)nc(NCCc4ccc(CCC(=O)O)cc4)nc32)[C@H](O)[C@H]1O,103%,–
CC=C(C(=CC)c1ccc(O)cc1)c1ccc(O)cc1,–,16.6 µM (active)
O=C1CCCC(=O)C1C(=O)c1ccc(C(F)(F)F)cc1[N+](=O)[O-],104%,–
CN1CCN2c3ncccc3Cc3ccccc3C2C1 (stereo not drawn),92.5%,–
CN[C@@H]1[C@@H](O)[C@@H](O[C@@H]2[C@@H](O)[C@H](O[C@H]3O[C@H](CN)[C@@H](O)[C@H](O)[C@@H]3O)[C@@H](N)C[C@@H]2NC(=O)[C@@H](O)CN)OC[C@]1(C)O,124%,–
Fc1ccc(C(c2ccc(F)cc2)N2CCN(CC=Cc3ccccc3)CC2)cc1,98.6%,–
O=C1Nc2ccc(I)cc2C1=Cc1cc(Br)c(O)c(Br)c1,–,14.8 µM (active)
O=C(O)C1=NC(C(=O)O)CC(C=CN2c3cc(O)c(OC4OC(CO)C(O)C(O)C4O)cc3CC2C(=O)O)=C1 (stereo not drawn),110%,–
NCC1CCC(C(=O)O)CC1 (stereo not drawn),102%,–
C[C@H]1[C@H](O)O[C@@H]2O[C@@]3(C)CC[C@@H]4[C@H](C)CC[C@@H]1[C@@]24OO3,–,5.26 µM (active)
OC[C@H]1O[C@@H](OCCc2ccc(O)cc2)[C@H](O)[C@@H](O)[C@H]1O,95.3%,–
CCCCCCOC(=O)N=C(N)c1ccc(NCc2nc3cc(C(=O)N(CCC(=O)OCC)c4ccccn4)ccc3n2C)cc1,–,7.43 µM (active)
O=C(O)c1nc(=O)[nH]c(=O)[nH]1,88.9% [at 23.2 µM],–
Cn1cc(-c2ccc3nnc(Sc4ccc5ncccc5c4)n3n2)cn1,–,1.18 µM (active)
CC(NCCc1ccc(O)cc1)C(O)c1ccc(O)cc1 (stereo not drawn),118%,–
COc1cccc(OC)c1-c1cc(C(=O)NC2(C(=O)O)C3CC4CC(C3)CC2C4)nn1-c1ccnc2cc(Cl)ccc12 (stereo not drawn),92.1%,–
N=C1SC(=Cc2ccc(-c3ccc4c(c3)C(=O)NC4=O)o2)C(=O)N1c1ccc(Br)cc1,138%,–
CC(C)c1onc(-c2c(Cl)cccc2Cl)c1COc1ccc(C=Cc2cccc(C(=O)O)c2)c(Cl)c1,119%,–
